Source: article PMC5540273 (PLoS ONE, 2017)

Tests used:
Conditions in all cases: concentration: 1 μM, replicates: in singlicate; n = 1
ALK = system: ALK
AMPK-alpha1 = system: T1, AMPK-alpha1
T1 construct: gene PRKAA1

AMPK-alpha2 = system: T2, AMPK-alpha2
T2 construct: gene PRKAA2

ANKK1 = system: ANKK1
ARK5 = system: T3, ARK5
T3 construct: gene NUAK1

ASK1 = system: T4, ASK1
T4 construct: gene MAP3K5

ASK2 = system: T5, ASK2
T5 construct: gene MAP3K6

AURKA = system: AURKA
AURKB = system: AURKB
AURKC = system: AURKC
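Further: KINOMEscan kinase panel screen.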

SMILES | %Inh (ALK) | %Inh (AMPK-alpha1) | %Inh (AMPK-alpha2) | %Inh (ANKK1) | %Inh (ARK5) | %Inh (ASK1) | %Inh (ASK2) | %Inh (AURKA) | %Inh (AURKB) | %Inh (AURKC)
CCn1c(-c2nonc2N)nc2ccccc21 [SB-693162/GW549034] | 0% | 7% | 0% | 51% | 3% | 16% | 2% | 27% | 37% | 0%
FC(F)(F)c1ccc(-c2ncn(CCCN3CCOCC3)c2-c2ccncc2)cc1 [SB-217780] | 0% | 9% | 4% | 0% | 0% | 0% | 0% | 0% | 0% | 27%
COc1cc2nccc(Nc3cccc(Oc4ccccc4)c3)c2cc1OC.Cl [GW284543] | 1% | 12% | 0% | 0% | 0% | 0% | 0% | 5% | 0% | 0%
COc1ccc(Nc2nccc(N3CCC(NS(=O)(=O)c4ccc(NC(C)=O)cc4)C3)n2)cc1 (stereo not shown) [GSK1379729] | 16% | 20% | 17% | 8% | 25% | 7% | 9% | 7% | 14% | 30%
O=C(Nc1ccc2c(c1)OCO2)NC1CCN(c2ccnc(NCc3ccc(F)cc3)n2)CC1 [GSK1379859] | 9% | 0% | 0% | 0% | 6% | 0% | 0% | 11% | 0% | 24%
COc1ccc(-c2cc3c(C)nc(N)nc3n([C@H]3CC[C@H](OCCO)CC3)c2=O)cn1 | 0% | 5% | 2% | 0% | 0% | 11% | 0% | 0% | 0% | 7%
COc1cc2ncn(-c3cc(OCc4ccncc4Br)c(C(N)=O)s3)c2cc1OC [GW854278] | 0% | 7% | 0% | 5% | 0% | 6% | 6% | 0% | 20% | 20%
Cc1nc(N(C)[C@H]2CN(C(=O)CC#N)CC[C@H]2C)c2cc[nH]c2n1 | 0% | 0% | 0% | 0% | 0% | 0% | 0% | 0% | 0% | 0%
CN1C(=O)C(Nc2cc(Cl)c(O)c(Cl)c2)=C(c2ccc(Cl)cc2)C1=O [SB-404321] | 48% | 0% | 0% | 0% | 0% | 0% | 0% | 0% | 14% | 0%
Nc1nc(-c2ccccc2F)c(-c2ccnc3ccccc23)s1 [GW560459] | 31% | 0% | 1% | 16% | 0% | 3% | 0% | 0% | 5% | 17%
Cc1cc(Nc2nc(-c3cccc(C)n3)nc3ccccc23)ccn1 [GW872411] | 0% | 0% | 0% | 0% | 9% | 0% | 0% | 3% | 14% | 0%
CN(C)c1cc(-c2ccc3c(N)n[nH]c3c2)nc(N)n1 [GSK2219329] | 0% | 0% | 11% | 10% | 0% | 0% | 0% | 0% | 10% | 9%
OCCCNc1nccc(-c2c(-c3cccc(C(F)(F)F)c3)nn3cc(C(F)(F)F)ccc23)n1 [GW630813] | 0% | 0% | 0% | 5% | 0% | 0% | 0% | 17% | 0% | 7%
CCS(=O)c1ccc(-c2coc3ccc(-c4nnc(C)o4)cc23)cc1 (stereo not shown) | 5% | 26% | 1% | 30% | 0% | 0% | 0% | 16% | 1% | 0%
COc1cc2ncn(-c3cc(OCCCc4ccccc4)c(C(N)=O)s3)c2cc1OC [GSK205189] | 0% | 28% | 0% | 0% | 0% | 0% | 0% | 0% | 18% | 45%
Nc1n[nH]c2nnc(-c3ccccc3)c(-c3ccccc3)c12 [GW554060] | 35% | 0% | 14% | 0% | 9% | 0% | 4% | 0% | 35% | 13%
Cc1c(Cn2c(C)nn3c(=O)cc(N4CCO[C@H](C)C4)nc23)cccc1C(F)(F)F [GSK2373690] | 22% | 0% | 27% | 0% | 2% | 11% | 15% | 0% | 27% | 30%

SMILES | %Inh (ALK) | %Inh (AMPK-alpha1) | %Inh (AMPK-alpha2) | %Inh (ANKK1) | %Inh (ARK5) | %Inh (ASK1) | %Inh (ASK2) | %Inh (AURKA) | %Inh (AURKB) | %Inh (AURKC)
O=C(Nc1n[nH]c2cc(-c3ccccc3F)ccc12)C1CC1 [SB-733371] | 0% | 0% | 0% | 10% | 0% | 0% | 0% | 16% | 51% | 46%
Nc1n[nH]c2ncc(-c3ccccc3)cc12 [SB-517081] | 38% | 0% | 0% | 28% | 2% | 0% | 0% | 21% | 64% | 27%
COc1ccc(-n2cnc3c(N)ncnc32)cc1 [SKF-97236] | 0% | 16% | 20% | 17% | 0% | 0% | 0% | 0% | 16% | 63%
Cc1cccc(-c2cc(-c3c[nH]nc3-c3ccccn3)ccn2)c1 [GW679395] | 30% | 0% | 0% | 0% | 0% | 5% | 0% | 8% | 15% | 0%
CCCNC(=O)Nc1ccc(Oc2ncnc3ccn(C)c23)cc1 | 0% | 0% | 12% | 0% | 0% | 0% | 1% | 7% | 60% | 0%
Cc1nnc(-c2ccc(C)c(-c3ccc(C(=O)O)cc3)c2)o1 [GW608005] | 1% | 0% | 0% | 0% | 11% | 0% | 0% | 0% | 0% | 6%
COc1cc2ncn(-c3cc(OCc4ccc(S(C)(=O)=O)cc4)c(C(N)=O)s3)c2cc1OC [GW869979] | 26% | 0% | 0% | 20% | 0% | 18% | 37% | 0% | 0% | 0%
Cc1ccc(Oc2ccc(Nc3ncnc4cc[nH]c34)cc2C)cn1 | 7% | 0% | 14% | 5% | 0% | 0% | 0% | 20% | 0% | 10%
COc1cc(Nc2ccnc3ccc(C(F)(F)F)cc23)cc(OC)c1OC [GW577382] | 22% | 0% | 25% | 12% | 10% | 6% | 19% | 49% | 0% | 7%
COc1cc2ncn(-c3cc(OCc4ccncc4)c(C(N)=O)s3)c2cc1OC [GSK336313] | 20% | 0% | 0% | 0% | 16% | 6% | 0% | 17% | 0% | 4%
Fc1cccc(CSc2nnc(-c3ccc4c(c3)CCO4)o2)c1 | 79% | 13% | 17% | 35% | 11% | 11% | 22% | 9% | 20% | 0%
Nc1ncnc2c1ncn2-c1ccc(Cl)cc1 [AH2635] | 0% | 0% | 0% | 0% | 0% | 0% | 0% | 0% | 0% | 17%
CCn1c(-c2ccoc2)nc2cnccc21 [SB-733887] | 31% | 10% | 9% | 0% | 0% | 23% | 5% | 16% | 45% | 10%
Nc1nccc2scc(-c3ccc4c(c3)CCN4C(=O)Cc3ccccc3)c12 [GSK2576924] | 0% | 0% | 21% | 21% | 9% | 6% | 0% | 9% | 16% | 25%
Cc1nn2c(=O)cc(N3CCOCC3)nc2n1Cc1cccc(Cl)c1Cl [GSK2342769] | 29% | 0% | 2% | 0% | 20% | 5% | 7% | 0% | 3% | 0%
Cc1ccccc1COc1cc(-n2cnc3cc(Cl)ccc32)sc1C(N)=O [GW813349] | 23% | 0% | 3% | 26% | 0% | 18% | 0% | 26% | 2% | 31%
COc1ccc(-c2cc3c(C)nc(N)nc3n([C@H]3CC[C@H](O)CC3)c2=O)cn1 | 0% | 0% | 0% | 0% | 4% | 6% | 0% | 0% | 0% | 0%
